Source: PubChem
Shown are actives, neighbours in structure and some others; about 3.2% of the full set was active somewhere.
GDH-TPI counter-1 – counter-screen for M. tuberculosis FBA inhibitors: GDH-TPI coupled enzymes | GDH-TPI coupled enzyme counterscreen, NADH absorbance | inhibition, % at 4.8 µM | 1.2% of 360,000 active | AID 588335; in the data active = inhibition above about 30%;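 also: 0% = DMSO wells and 100% = wells lacking the enzyme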
PrPC TRFRET – inhibitors of human cell surface prion protein PrPC. inhibition, % at 13.8 µM. P04156. 0.43% of 370,000 active. TR-FRET read-out. AID 720596; in the data active = inhibition above about 24%; also: 0% = median of the test wells and 100% = reference compound wells
FBA Mtb inh – inhibitors of M. tuberculosis fructose-bisphosphate aldolase; P9WQA3; purified M. tuberculosis FBA, fluorescence read-out; inhibition, % at 1 µM; 2.3% of 360,000 active; AID 588726; in the data active = inhibition above about 27%;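 also: 0% = vehicle and 100% = reference inhibitor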
Yp Topo-I inh – blocks Yersinia pestis topoisomerase I activity; Y. pestis Topo-I cleavage product accumulation, plate reader; activity, % at 10 µM; 0.064% of 360,000 active; in the data active = activity above about 50%, passing the limit was not always enough
TcdB inh – TcdB glycohydrolase inhibition | P18177 | TcdB glycohydrolase enzymatic assay, plate reader | inhibition, % at 9.99 µM | 0.24% of 350,000 active
Target sequence (P18177 whole entry, looked up): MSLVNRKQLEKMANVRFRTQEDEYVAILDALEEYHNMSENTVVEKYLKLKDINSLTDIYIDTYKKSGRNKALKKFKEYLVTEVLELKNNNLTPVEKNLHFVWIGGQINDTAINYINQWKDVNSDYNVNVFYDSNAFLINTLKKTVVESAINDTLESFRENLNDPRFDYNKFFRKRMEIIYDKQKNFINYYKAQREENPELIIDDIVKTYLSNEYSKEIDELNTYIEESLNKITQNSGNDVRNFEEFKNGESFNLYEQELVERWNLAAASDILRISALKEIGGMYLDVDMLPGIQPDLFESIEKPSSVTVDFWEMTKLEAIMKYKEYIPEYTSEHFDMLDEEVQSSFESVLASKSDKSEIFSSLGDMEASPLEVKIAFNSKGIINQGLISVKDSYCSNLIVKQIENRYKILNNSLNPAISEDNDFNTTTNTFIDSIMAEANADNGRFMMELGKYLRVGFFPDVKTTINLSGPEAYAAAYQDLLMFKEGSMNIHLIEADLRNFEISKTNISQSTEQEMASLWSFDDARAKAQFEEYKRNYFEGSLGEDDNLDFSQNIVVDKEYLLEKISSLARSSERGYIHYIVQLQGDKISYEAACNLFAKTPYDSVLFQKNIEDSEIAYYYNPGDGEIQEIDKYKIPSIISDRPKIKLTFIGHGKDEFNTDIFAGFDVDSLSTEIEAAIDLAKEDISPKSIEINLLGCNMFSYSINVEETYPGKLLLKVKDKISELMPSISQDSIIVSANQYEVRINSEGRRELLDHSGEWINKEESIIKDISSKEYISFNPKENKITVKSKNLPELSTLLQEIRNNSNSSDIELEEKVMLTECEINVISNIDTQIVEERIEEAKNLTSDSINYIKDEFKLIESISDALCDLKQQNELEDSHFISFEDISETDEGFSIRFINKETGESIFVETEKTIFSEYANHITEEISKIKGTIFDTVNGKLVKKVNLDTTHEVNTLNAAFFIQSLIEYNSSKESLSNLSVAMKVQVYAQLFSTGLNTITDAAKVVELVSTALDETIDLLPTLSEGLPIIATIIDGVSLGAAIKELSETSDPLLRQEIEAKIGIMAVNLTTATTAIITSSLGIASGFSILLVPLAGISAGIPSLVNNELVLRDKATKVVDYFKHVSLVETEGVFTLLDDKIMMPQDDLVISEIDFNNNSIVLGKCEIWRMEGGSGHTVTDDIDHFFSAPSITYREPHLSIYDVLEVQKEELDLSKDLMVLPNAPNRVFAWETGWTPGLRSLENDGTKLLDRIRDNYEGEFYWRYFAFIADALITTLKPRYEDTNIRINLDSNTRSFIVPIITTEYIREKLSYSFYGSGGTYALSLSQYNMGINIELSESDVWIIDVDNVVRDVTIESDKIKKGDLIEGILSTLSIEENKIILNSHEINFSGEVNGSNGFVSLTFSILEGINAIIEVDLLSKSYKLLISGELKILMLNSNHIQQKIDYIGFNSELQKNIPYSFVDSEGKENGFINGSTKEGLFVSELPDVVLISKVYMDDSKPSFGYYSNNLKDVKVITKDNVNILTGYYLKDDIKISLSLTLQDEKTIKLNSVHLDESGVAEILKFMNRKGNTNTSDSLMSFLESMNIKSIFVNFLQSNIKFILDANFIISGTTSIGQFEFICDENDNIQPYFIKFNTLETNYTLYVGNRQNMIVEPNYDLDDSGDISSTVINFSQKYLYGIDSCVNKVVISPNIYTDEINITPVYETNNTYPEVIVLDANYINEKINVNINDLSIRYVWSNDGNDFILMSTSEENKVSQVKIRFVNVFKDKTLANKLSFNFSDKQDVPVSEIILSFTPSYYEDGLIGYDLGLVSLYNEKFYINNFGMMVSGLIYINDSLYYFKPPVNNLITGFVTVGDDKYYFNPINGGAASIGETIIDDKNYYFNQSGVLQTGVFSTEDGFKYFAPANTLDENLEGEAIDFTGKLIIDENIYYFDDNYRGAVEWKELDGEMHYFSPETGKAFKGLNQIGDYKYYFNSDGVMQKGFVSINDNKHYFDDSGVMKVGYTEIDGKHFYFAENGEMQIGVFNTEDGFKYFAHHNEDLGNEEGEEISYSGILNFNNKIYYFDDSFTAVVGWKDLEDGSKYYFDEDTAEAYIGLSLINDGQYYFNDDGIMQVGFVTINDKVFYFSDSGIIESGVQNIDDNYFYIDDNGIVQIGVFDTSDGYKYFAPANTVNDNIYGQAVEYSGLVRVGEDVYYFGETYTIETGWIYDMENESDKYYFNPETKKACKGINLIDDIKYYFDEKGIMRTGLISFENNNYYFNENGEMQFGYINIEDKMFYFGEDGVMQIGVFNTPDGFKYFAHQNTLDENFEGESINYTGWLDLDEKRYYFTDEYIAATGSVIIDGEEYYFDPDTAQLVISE
Mtb FBA inh conf – confirmation of M. tuberculosis fructose-bisphosphate aldolase inhibitors. 78% of 5,600 active. purified M. tuberculosis FBA, fluorescence read-out. inhibition, % at 1 µM. shares compounds with FBA Mtb inh; in the data active = inhibition above about 27%;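 also: 0% = vehicle wells and 100% = reference inhibitor wells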
GDH-TPI counter-2 – GDH-TPI inhibition counter-screen for FBA inhibitors; shares compounds with FBA Mtb inh; GDH-TPI coupled enzyme counterscreen, fluorescence; inhibition, % at 1 µM; 81% of 5,600 active
The depositor's hits bear a star; . = no result shown; + = active, no number. Rule as the data show it, unless noted: active = inhibition above about 10%; inactive = the rest.

SMILES	GDH-TPI counter-1	PrPC TRFRET	FBA Mtb inh	Yp Topo-I inh	TcdB inh	Mtb FBA inh conf	GDH-TPI counter-2
CC(=O)NC(=S)Nc1ccc(NC(=S)NC(=O)/C=C/c2ccco2)cc1	27.9	2.5	-2.3	10.8	2.5	.	.
COc1ccc2cc(-c3ccon3)ccc2c1	6.4	-2.2	34.4*	1.6	-0.2	104.8*	99.2*
Cc1nn(-c2ccc(F)cc2)c2sc(C(=O)OC3CCOC3=O)cc12 (stereo unspecified)	8.4	1.9	86.0*	15.2	.	74.2*	59.0*
Cc1ccccc1-c1cnc2c(c1)C(=O)N([C@@H](C)CO)C[C@@H](C)[C@@H](CN(C)C(=O)c1cccnc1)O2	.	.	.	.	0.7	.	.
O=C(CCN1C(=O)NC2(CCCC2)C1=O)Nc1ccc(Sc2ccc(Br)cc2)cc1	0.4	1.2	-3.0	20.3	1.6	.	.
O=C(C[C@@H]1C=C[C@@H](NC(=O)Nc2ccc3c(c2)OCO3)[C@H](CO)O1)NCc1ccc(F)cc1	.	.	.	.	0.6	.	.
CNCc1cc(Cl)cc(OC)c1OC(C)C	0.0	2.3	65.0*	-4.9	0.0	78.9*	86.0*
COc1ccc2oc(C(=O)OCC(=O)N3CCN(C(C)=O)CC3)c(C)c2c1	-0.7	-5.3	43.5*	-12.0	1.6	59.2*	42.3*
C[C@@H]1CN([C@@H](C)CO)C(=O)c2cc(NS(=O)(=O)c3ccc(F)cc3)ccc2O[C@@H](C)CCCCO[C@@H]1CN(C)C	.	.	.	.	-0.4	.	.
CC(C)NC(=O)Nc1ccc2c(c1)C(=O)N([C@@H](C)CO)C[C@@H](C)[C@H](CN(C)C(=O)Nc1ccc(F)cc1)OCCCC[C@H](C)O2	.	.	.	.	-0.3	.	.
O=S(=O)(NCc1ccc(F)cc1)c1ccc(-c2cnc(C3CC3)o2)cc1	14.8	13.5	28.5*	14.8	1.4	19.4	15.9*
Cc1cc(OCC(=O)NC2CC2)c2c(C)cc(=O)oc2c1	3.5	.	79.6*	-4.3	.	50.7*	38.2*
CCCC#Cc1ccc2c(c1)O[C@@H](CN(C)C(=O)COC)[C@@H](C)CN([C@@H](C)CO)S2(=O)=O	.	.	.	.	-0.4	.	.
Cc1ccccc1-c1nnc(-c2ccccc2)o1	-1.9	-0.2	3.0	13.4	.	.	.
O=C(C[C@@H]1CC[C@H]2[C@@H](COC[C@@H](O)CN2CCc2ccccc2)O1)NCc1ccccc1	.	.	.	.	-0.3	.	.
CCOc1ccc(N(Cc2cc3ccc(C)cc3[nH]c2=O)C(=O)COC)cc1	8.6	7.4	-3.2	4.2	.	.	.
NS(=O)(=O)c1ccc(CCNC(=O)c2cc(-c3ccco3)nc3ccccc23)cc1	18.6	-8.2	77.1*	0.4	-9.6	75.1*	72.8*
O=C(O)c1cccc(N(CCO)CCO)c1	1.3	-3.5	38.7*	-0.2	1.3	98.6*	75.3*
Cc1ccc(S(=O)(=O)Nc2ccc3c(c2)CC(=O)N([C@H](C)CO)C[C@@H](C)[C@@H](CN(C)Cc2ccccc2)O3)cc1	.	.	.	.	-0.7	.	.
CC(C)NC(=O)N[C@@H]1C=C[C@H](CC(=O)NCCCN(C)C)O[C@H]1CO	.	.	.	.	0.6	.	.
O=S1(=O)N=C(N/N=C/c2ccccn2)c2ccccc21	17.9	-4.3	0.3	3.1	.	.	.
CCOC(=O)C1CCc2c(ccc3ccccc23)N1CCC#N (stereo unspecified)	-0.9	-8.9	56.3*	17.0	0.4	1.9	-3.6
CNc1cc(-c2cc(OC)ccc2OC)ncn1	3.1	-4.8	83.9*	4.4	0.2	2.0	-0.7
CCC(=O)N1C[C@H](C)[C@@H](OC)CN(C)C(=O)c2ccc(NC(=O)c3cnccn3)cc2OC[C@H]1C	.	.	.	.	-0.7	.	.
Cc1ccc2[nH]c3c(NCCCN4CCCC4=O)ncnc3c2c1	5.7	10.0	38.9*	6.6	.	25.7	27.0*
SMILES	GDH-TPI counter-1	PrPC TRFRET	FBA Mtb inh	Yp Topo-I inh	TcdB inh	Mtb FBA inh conf	GDH-TPI counter-2
CCc1nc(N2CCN(C(=O)c3ccccc3)CC2)c(C#N)c2c1COC(C)(C)C2	11.8	-3.0	23.2	9.8	.	.	.
C[C@H](O)C#Cc1cnc2c(c1)C(=O)N([C@@H](C)CO)C[C@H](C)[C@@H](CN(C)Cc1ccccn1)O2	.	.	.	.	0.2	.	.
CNc1cc(-c2cccc(OC)c2F)nc2ccnn12	7.1	4.0	109.1*	5.6	1.9	89.5*	62.4*
CCc1cc(C(=O)N2CCCC(C(=O)c3cccc(OC(C)C)c3)C2)n(C)n1 (stereo unspecified)	-7.0	10.7	0.3	23.1	2.0	.	.
CC(=O)N(C)C[C@@H]1Oc2cc(C#Cc3cccnc3)ccc2S(=O)(=O)N([C@@H](C)CO)C[C@H]1C	.	.	.	.	-0.4	.	.
CC(c1ccccc1)N1CCn2c(nc3cc(NC(=O)NC4CCCCC4)ccc32)C1 (stereo unspecified)	1.9	-11.2	56.9*	17.6	.	55.8*	52.2*
COc1ccc(NC(=O)N[C@H]2CC[C@H](CCn3cc(-c4ccccc4)nn3)O[C@@H]2CO)cc1	.	.	.	.	-0.4	.	.
C#CCCC[C@@H]1OC(=O)CNC(=O)C([C@@H](C)CC)NC(=O)[C@@H]2CCCN2C(=O)C([C@@H](C)CC)OC(=O)[C@H](Cc2ccccc2)N(C)C(=O)[C@H](C(C)C)NC(=O)C1(C)C (stereo partly specified)	.	5.5	4.5	.	2.0	.	.
COCC(=O)Nc1ccc2c(c1)OC[C@H](C)N(CC1CCCCC1)C[C@@H](C)[C@@H](OC)CN(C)C2=O	.	.	.	.	1.3	.	.
COc1ccc(-c2ccc(C(=O)NCc3ccncc3)c3occc23)c(C)c1	-8.0	23.2	110.6*	14.8	1.5	+	+
CCCn1nc(NC(=O)C2CCCO2)c2cc3cccc(C)c3nc21 (stereo unspecified)	14.8	2.6	37.3*	11.4	1.9	179.4*	149.1*
CCN(CC)CCN1C(=O)c2ccccc2NC1c1ccc(F)cc1 (stereo unspecified)	13.3	-13.6	45.0*	-8.1	.	129.1*	117.2*
Oc1ccc(Cl)cc1C1=NNC(c2cccs2)C1 (stereo unspecified)	5.3	-4.2	15.7	-3.2	0.6	.	.
Cc1nnc(N/N=C/c2c[nH]c3ccccc23)[nH]c1=O	29.5	0.8	4.0	2.4	-1.2	.	.
CCc1cc(=O)oc2cc(C)cc(OCC(C)=O)c12	11.8	8.0	77.1*	-5.7	1.1	56.1*	46.4*
C[C@@H]1CCCCO[C@@H](CN(C)C(=O)Nc2ccc(F)cc2)[C@@H](C)CN([C@H](C)CO)C(=O)c2cc(NS(=O)(=O)c3cccs3)ccc2O1	.	.	.	.	-1.7	.	.
CN1/C(=C\C(=O)COC(=O)c2ccc(O)cc2)C(C)(C)c2ccccc21	29.2	5.6	9.3	11.9	0.5	.	.
Cc1cc(N2CCOCC2)nc2ccc(NC(=O)CCC(=O)N3CCN(c4ccc(F)cc4)CC3)cc12	13.8	5.5	62.9*	5.7	0.9	84.0*	52.0*
O=C(NN=C1CCCC1)c1cc(Cl)cc(Cl)c1O	8.6	-1.4	41.4*	0.2	0.1	70.4*	61.0*
